Results on 17 molecules are retold here after PubChem BioAssay (NCI).

Compounds without any hit were thinned out: in the full panel of roughly 83,000, 20% have a hit.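 Negative percent growth values reflect cell death: -40 means 40% of the cells present at the start died, and -100 means all died.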 Values without a mark were called inactive. Activity calls are given as the source filed them. The calls were made as follows: active = growth percent below 10; inactive = the rest.

This experiment deals with A498 renal. In words: NCI-60 one-dose screen, 48 h (100 = growth as untreated, 0 = no growth, -100 = all killed). As to conditions: 10 µM unless noted.
In the case of `Nc1cc2nc3ccccc3sc-2cc1=O`, the growth is 106%. Then `C#Cc1nc(Nc2cc(C)[nH]n2)c2ccccc2n1`, with -93.6% (active). Then `CCOC(=O)c1nc(Nc2cc(C)[nH]n2)c2ccccc2n1`, with 62.4%; and `O=C(/C=C/c1ccc(Cl)cc1)/C=C/c1cc2ccccc2[nH]c1=O`, with 94.7%. Then `CCOC(=O)c1ccc2c(c1)nc(/C=C/c1ccc(Cl)cc1)n2-c1cc(C(C)(C)C)[nH]n1`, with 58.7%; and `CC(=O)OCC(=O)C1CCC=CC1OC(C)=O` (configuration not stated), with 110%; and `COc1cc(C2CC(=O)c3c(C)nn(-c4nc5ccccc5[nH]4)c3C2)cc(OC)c1OC` (configuration not stated), with 56.5%. On to `CC1(C)OCC2OC3(C(=O)O)OC(C)(C)OC3C2O1` (configuration not stated), for which the growth was 93.6%. Then `COc1ccc(C(=O)c2sc3nc(-c4ccccc4OC)ccc3c2N)cc1OC`, with 47.7%. Then `COc1ccc(C(=O)c2sc3nc4c(cc3c2N)CCCC4)cc1OC`, with 34.9%; and `Cc1ccc2c(NCCCN(C)C)c3c(C)nn(C)c3nc2c1`, with 28.3%. The value for `Cc1ccc(NC(=O)c2sc3nc4c(cc3c2N)C(=O)CCC4)cc1C` was -2.89% (active); that for `COc1c(C2CC(=O)Nc3c2cnn3Cc2ccco2)cc2c(c1OC)OCO2` (configuration not stated) was -2.53% (active). As to `Cc1ccn2c(-c3csc(Nc4cccc(O)c4)n3)c(C)nc2c1`, the growth was 64.7%. The value for `NC(CC(=O)O)C(=O)OCc1ccccc1` (configuration not stated) was 85.4%; that for `O=C1Nc2ccc(Br)cc2C12CC(c1ccccc1)=NN2` (configuration not stated) was 46.4%; that for `Cc1cc(Nc2nc(N3CCNCC3)nc3ccccc23)n[nH]1` was 45.3%.
